{
  "source": "the supplement of paper PMC8728848",
  "binders": {"B1": {"name": "PX9896A-bth-573-26-573 (Bacteroides thetaiotaomicron) (protein)", "chain": "ETNNLKTKEDMYKYFGTSKSMLTHVYSYMPQGYQLFATSGGIFTEDRYSMRDCASDDGEFGAYADNIQNTNNGNWSPIKTYDDSWTLYRGIRAANSFIAEIAQVDFTRYEHDGQYTNWMKQLKYFPYEARVLRAHYFFELARRYGDIAMPLEVLTEEEANTIGKTPFSEVISFIVSECDDAANNLPDSYVNEPGAEIGRVTKGFAMAVKSKALLYAASKLHNPSMDTELWKKSAKAAIDIINTGLYSLDPQESANNLDSKEVVLMRINGDDSDFEMFNLPLRMTAGTRTSSLIPYSNYPSQNLVDAFETVNGYKVTLENTGWVCEDPAFDPQSPYENRDKRFYRAILANGMSFKDYTIETFKGGADDGIVSQGGSPTGYFLRKYIQEATSFEPGKEAVSKHHWVIYRYAETLLTYAESMVNAFNDVNYTDETYKYSALWAINEVRKNADMPLIPSMGKDEFMERLYNEWRVEFAFEDHRFWDVRRWKIADTTQRELYGVKIEKQADGTFNFYKNLYETRNWRDCMYLYPIPQSELYKNTNLNPQNTGW"}},
  "assay_in_all_cases": "glycan array binding signal (z-score within array); higher = stronger binding",
  "conditions_in_all_cases": "glycan notation: IUPAC condensed, linker removed",
  "key": {"GalNAc6S(b1-4)GlcNAc": {"biological_target": "GalNAc6S(b1-4)GlcNAc", "summary_of_the_method": "(§1)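 Glycan array data came from 3228 arrays in the Consortium for Functional Glycomics database, and only arrays with an available protein sequence were kept. Glycan names were put into IUPAC-condensed notation, and columns mapping to the same glycan were averaged. The binding signal is a within-array Z-score, averaged across arrays of one protein sequence run at different concentrations or buffers and across linkers. A negative Z-score can be read as non-binding.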"}, "Glc(b1-4)Glc": {"biological_target": "Glc(b1-4)Glc", "summary_of_the_method": "as §1"}, "[1]": {"biological_target": "GlcNAc(b1-3)Gal(b1-3)GalNAc", "summary_of_the_method": "as §1"}, "GlcNAc(b1-3)Gal(b1-4)Glc": {"biological_target": "GlcNAc(b1-3)Gal(b1-4)Glc", "summary_of_the_method": "as §1"}, "[2]": {"biological_target": "GlcNAc(b1-3)Gal(b1-4)GlcNAc(b1-2)[GlcNAc(b1-3)Gal(b1-4)GlcNAc(b1-6)]Man(a1-6)[GlcNAc(b1-3)Gal(b1-4)GlcNAc(b1-2)Man(a1-3)]Man(b1-4)GlcNAc(b1-4)GlcNAc", "summary_of_the_method": "as §1"}, "[3]": {"biological_target": "GlcNAc(b1-3)Gal(b1-4)GlcNAc(b1-3)Gal(b1-4)GlcNAc", "summary_of_the_method": "as §1"}, "[4]": {"biological_target": "GlcNAc(b1-4)GlcNAc(b1-4)GlcNAc(b1-4)GlcNAc(b1-4)GlcNAc(b1-4)GlcNAc", "summary_of_the_method": "as §1"}, "[5]": {"biological_target": "GlcNAc6S(b1-3)Gal(b1-4)GlcNAc", "summary_of_the_method": "as §1"}, "[6]": {"biological_target": "Neu5Ac(a2-3)Gal(b1-3)GalNAc", "summary_of_the_method": "as §1"}, "[7]": {"biological_target": "Neu5Ac(a2-3)Gal(b1-3)GlcNAc(b1-2)Man(a1-3)[GlcNAc(b1-4)][Neu5Ac(a2-3)Gal(b1-3)GlcNAc(b1-2)Man(a1-6)]Man(b1-4)GlcNAc(b1-4)GlcNAc", "summary_of_the_method": "as §1"}, "[8]": {"biological_target": "Neu5Ac(a2-3)Gal(b1-4)GlcNAc(b1-2)[Neu5Ac(a2-3)Gal(b1-4)GlcNAc(b1-4)]Man(a1-3)[GlcNAc(b1-4)][Neu5Ac(a2-3)Gal(b1-4)GlcNAc(b1-2)[Neu5Ac(a2-3)Gal(b1-4)GlcNAc(b1-6)]Man(a1-6)]Man(b1-4)GlcNAc(b1-4)GlcNAc", "summary_of_the_method": "as §1"}, "[9]": {"biological_target": "Neu5Ac(a2-3)Gal(b1-4)GlcNAc(b1-3)Gal(b1-4)GlcNAc(b1-2)Man(a1-3)[Neu5Ac(a2-3)Gal(b1-4)GlcNAc(b1-3)Gal(b1-4)GlcNAc(b1-2)Man(a1-6)]Man(b1-4)GlcNAc(b1-4)GlcNAc", "summary_of_the_method": "as §1"}, "[10]": {"biological_target": "Neu5Ac(a2-3)Gal(b1-4)GlcNAc(b1-3)Gal(b1-4)[Fuc(a1-3)]GlcNAc", "summary_of_the_method": "as §1"}, "[11]": {"biological_target": "Neu5Ac(a2-3)Gal(b1-4)[Fuc(a1-3)]GlcNAc(b1-2)Man", "summary_of_the_method": "as §1"}, "[12]": {"biological_target": "Neu5Ac(a2-3)Gal(b1-4)[Fuc(a1-3)]GlcNAc(b1-3)GalNAc", "summary_of_the_method": "as §1"}, "[13]": {"biological_target": "Neu5Ac(a2-3)Gal6S(b1-4)[Fuc(a1-3)]GlcNAc", "summary_of_the_method": "as §1"}, "[14]": {"biological_target": "Neu5Ac(a2-3)[GalNAc(b1-4)]Gal(b1-4)GlcNAc(b1-3)GalNAc", "summary_of_the_method": "as §1"}, "[15]": {"biological_target": "Neu5Ac(a2-6)Gal(b1-4)GlcNAc(b1-2)Man", "summary_of_the_method": "as §1"}, "[16]": {"biological_target": "Neu5Ac(a2-6)Gal(b1-4)GlcNAc(b1-2)Man(a1-6)[GlcNAc(b1-2)Man(a1-3)]Man(b1-4)GlcNAc(b1-4)GlcNAc", "summary_of_the_method": "as §1"}, "[17]": {"biological_target": "Neu5Ac(a2-6)Gal(b1-4)GlcNAc(b1-2)[Neu5Ac(a2-6)Gal(b1-4)GlcNAc(b1-4)]Man(a1-3)[GlcNAc(b1-4)][Neu5Ac(a2-6)Gal(b1-4)GlcNAc(b1-2)[Neu5Ac(a2-6)Gal(b1-4)GlcNAc(b1-6)]Man(a1-6)]Man(b1-4)GlcNAc(b1-4)GlcNAc", "summary_of_the_method": "as §1"}, "[18]": {"biological_target": "Neu5Ac(a2-6)Gal(b1-4)GlcNAc(b1-2)[Neu5Ac(a2-6)Gal(b1-4)GlcNAc(b1-6)]Man(a1-6)[Neu5Ac(a2-6)Gal(b1-4)GlcNAc(b1-2)Man(a1-3)][GlcNAc(b1-4)]Man(b1-4)GlcNAc(b1-4)GlcNAc", "summary_of_the_method": "as §1"}, "[19]": {"biological_target": "Neu5Ac(a2-6)Gal(b1-4)GlcNAc(b1-3)Gal(b1-4)GlcNAc(b1-3)Gal(b1-4)GlcNAc(b1-2)Man(a1-3)[Neu5Ac(a2-6)Gal(b1-4)GlcNAc(b1-3)Gal(b1-4)GlcNAc(b1-3)Gal(b1-4)GlcNAc(b1-2)Man(a1-6)]GalNAc", "summary_of_the_method": "as §1"}, "[20]": {"biological_target": "Neu5Ac(a2-8)Neu5Ac(a2-3)[GalNAc(b1-4)]Gal(b1-4)Glc", "summary_of_the_method": "as §1"}, "[21]": {"biological_target": "Neu5Ac(a2-8)Neu5Ac(a2-8)Neu5Ac(a2-3)Gal(b1-4)Glc", "summary_of_the_method": "as §1"}, "[22]": {"biological_target": "Neu5Ac(a2-8)Neu5Ac(a2-8)Neu5Ac(a2-8)Neu5Ac(a2-3)[GalNAc(b1-4)]Gal(b1-4)Glc", "summary_of_the_method": "as §1"}, "[23]": {"biological_target": "Neu5Ac(a2-8)Neu5Gc(a2-3)Gal(b1-4)GlcNAc", "summary_of_the_method": "as §1"}, "Neu5Ac(b2-6)GalNAc": {"biological_target": "Neu5Ac(b2-6)GalNAc", "summary_of_the_method": "as §1"}, "Neu5Gc(a2-6)GalNAc": {"biological_target": "Neu5Gc(a2-6)GalNAc", "summary_of_the_method": "as §1"}},
  "note": "Only a selection was taken, and the strongest signals are over-represented in it overall.",
  "data": [
    {"binder": "B1", "values": [
      {"measurement": "glycan array binding signal (z-score)", "setting": "GalNAc6S(b1-4)GlcNAc", "result": -0.663},
      {"measurement": "glycan array binding signal (z-score)", "setting": "Glc(b1-4)Glc", "result": 0.069},
      {"measurement": "glycan array binding signal (z-score)", "setting": "[1]", "result": -0.077},
      {"measurement": "glycan array binding signal (z-score)", "setting": "GlcNAc(b1-3)Gal(b1-4)Glc", "result": 0.621},
      {"measurement": "glycan array binding signal (z-score)", "setting": "[2]", "result": 0.497},
      {"measurement": "glycan array binding signal (z-score)", "setting": "[3]", "result": -0.759},
      {"measurement": "glycan array binding signal (z-score)", "setting": "[4]", "result": -0.604},
      {"measurement": "glycan array binding signal (z-score)", "setting": "[5]", "result": 0.875},
      {"measurement": "glycan array binding signal (z-score)", "setting": "[6]", "result": -0.359},
      {"measurement": "glycan array binding signal (z-score)", "setting": "[7]", "result": -0.678},
      {"measurement": "glycan array binding signal (z-score)", "setting": "[8]", "result": -0.635},
      {"measurement": "glycan array binding signal (z-score)", "setting": "[9]", "result": -0.638},
      {"measurement": "glycan array binding signal (z-score)", "setting": "[10]", "result": -0.535},
      {"measurement": "glycan array binding signal (z-score)", "setting": "[11]", "result": -0.204},
      {"measurement": "glycan array binding signal (z-score)", "setting": "[12]", "result": 4.79},
      {"measurement": "glycan array binding signal (z-score)", "setting": "[13]", "result": -0.756},
      {"measurement": "glycan array binding signal (z-score)", "setting": "[14]", "result": -0.496},
      {"measurement": "glycan array binding signal (z-score)", "setting": "[15]", "result": -0.386},
      {"measurement": "glycan array binding signal (z-score)", "setting": "[16]", "result": -0.598},
      {"measurement": "glycan array binding signal (z-score)", "setting": "[17]", "result": -0.093},
      {"measurement": "glycan array binding signal (z-score)", "setting": "[18]", "result": -0.82},
      {"measurement": "glycan array binding signal (z-score)", "setting": "[19]", "result": 1.34},
      {"measurement": "glycan array binding signal (z-score)", "setting": "[20]", "result": -0.414},
      {"measurement": "glycan array binding signal (z-score)", "setting": "[21]", "result": -0.639},
      {"measurement": "glycan array binding signal (z-score)", "setting": "[22]", "result": 0.475},
      {"measurement": "glycan array binding signal (z-score)", "setting": "[23]", "result": 13.3},
      {"measurement": "glycan array binding signal (z-score)", "setting": "Neu5Ac(b2-6)GalNAc", "result": -0.726},
      {"measurement": "glycan array binding signal (z-score)", "setting": "Neu5Gc(a2-6)GalNAc", "result": -0.244}
    ]}
  ]
}
